# Source: PubChem BioAssay AID602291 (National Center for Advancing Translational Sciences (NCATS), 2012)
# Calls of active or inactive are those of the source.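 How the source made its calls: active means cells show a rise in impedance after compound treatment, with no numeric cutoff stated; inactive means no rise in impedance seen.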
# Target: Relaxin receptor 1 (Homo sapiens) (UniProt Q9HBX9)
# Test: qHTS Assay for Agonists of the Relaxin Receptor RXFP1: Cell Impedance
# Conditions: HEK293-RXFP1 cell impedance, xCELLigence, 500 nM time course; at 0.5 µM; active compounds read high
# Text: The relaxin hormone is involved in the variety of biological functions in normal tissues and diseases. The role of relaxin is well-established in female reproduction and parturition, mammary gland and endometrial development, maintenance of myometrial quiescence during pregnancy. Relaxin signaling through its G protein-coupled receptor (GPCR) RXFP1 results in ECM remodeling through regulation of collagen deposition, cell invasiveness, proliferation and overall tissue homeostasis. […] Recombinant human relaxin (rhRlx) is currently being tested in clinical trials as a protective agent in congestive heart failure, in treating severe preeclampsia, and as an anti-fibrotic agent in systemic sclerosis.
# Upon relaxin binding RXFP1 activation leads to the activation of adenylate cyclase (AC) via Gs. cAMP will activate PKA, which phosphorylates many signaling proteins. Thus, detection of cAMP increase is an easy and reliable indication of relaxin receptor activation. To screen for agonists of the relaxin receptor, a HEK293T cell line stably transfected with RXFP1 was used. RXFP1 activation was assayed by changes in cAMP levels as detected with a time-resolved fluorescence energy transfer (TR-FRET) cAMP detection kit.
# After the primary screen and rounds of SAR, a probe and analog were identified. It was previously shown that relaxin increases cell impedance in RXFP1 transfected cells. A cell line stably transfected with RXFP1 receptor HEK293-RXFP1 was used for cell impedance assay to confirm relaxin-like properties of the compounds.
# NIH Chemical Genomics Center [NCGC]
# NIH Molecular Libraries Probe Production Centers Network [MLPCN]
# Assay Submitter (PI): Alexander Agoulnik
# To equilibrate the plates, 100 microL of test media (DMEM, 1% FBS, 1x Pen/Strep) was added to each well of E Plate 16 (Roche Diagnostics, Indianapolis, IN) and the plate was incubated at room temperature for 30 minutes at which point baseline impedance was measures. Then 20,000 HEK293-RXFP1 cell or HEK293 cells (parental control cell line) were added per well in a volume of 100 microL test media and allowed to sediment at room temperature for 30 minutes. The plate was placed into xCELLigence RTCA DP Instrument in the CO2 incubator overnight to allow the cells to attach. Relaxin (10 ng/mL), vehicle, or compounds 500 nM were added to the wells and the cellular impedance was measured every 10-30 seconds for 1 hour.
# Relaxin receptor 1 (Homo sapiens), sequence (Q9HBX9 whole entry, looked up): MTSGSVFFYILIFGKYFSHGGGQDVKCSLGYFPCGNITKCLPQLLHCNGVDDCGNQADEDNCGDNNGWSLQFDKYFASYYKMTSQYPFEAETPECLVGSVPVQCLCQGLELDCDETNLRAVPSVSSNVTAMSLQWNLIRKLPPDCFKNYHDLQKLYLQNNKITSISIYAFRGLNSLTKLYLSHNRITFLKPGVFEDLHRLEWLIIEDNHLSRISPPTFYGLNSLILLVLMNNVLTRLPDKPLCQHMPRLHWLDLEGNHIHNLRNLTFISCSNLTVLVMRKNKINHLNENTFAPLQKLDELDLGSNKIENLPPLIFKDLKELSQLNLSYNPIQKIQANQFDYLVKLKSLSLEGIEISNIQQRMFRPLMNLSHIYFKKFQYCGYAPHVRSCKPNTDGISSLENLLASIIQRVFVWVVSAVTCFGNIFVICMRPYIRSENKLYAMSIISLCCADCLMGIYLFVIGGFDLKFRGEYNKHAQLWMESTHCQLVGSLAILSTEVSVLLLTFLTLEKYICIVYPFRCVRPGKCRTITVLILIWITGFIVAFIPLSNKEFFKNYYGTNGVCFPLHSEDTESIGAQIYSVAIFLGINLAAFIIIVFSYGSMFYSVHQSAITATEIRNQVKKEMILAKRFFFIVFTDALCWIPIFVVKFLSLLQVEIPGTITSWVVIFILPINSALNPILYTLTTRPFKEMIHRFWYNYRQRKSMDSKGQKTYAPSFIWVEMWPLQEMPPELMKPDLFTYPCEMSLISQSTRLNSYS
row,SMILES,impedance increase (% of relaxin)
1,CCCCOc1ccccc1C(=O)Nc1ccccc1C(=O)Nc1cccc(S(=O)(=O)C(F)(F)F)c1,39.5% (active)
2,CCOc1ccccc1C(=O)Nc1ccccc1C(=O)Nc1cccc(C(F)(F)F)c1,67% (active)
3,CC(C)Oc1ccccc1C(=O)Nc1ccccc1C(=O)Nc1cccc(S(=O)(=O)C(F)(F)F)c1,46.7% (active)
4,CCOc1ccccc1C(=O)Nc1ccccc1C(=O)Nc1cccc(S(=O)(=O)C(F)(F)F)c1,31.2% (active)
